Source: PubChem BioAssay
This is a sample that favours compounds with a hit; in the whole collection about 3.2% have one here.
PAX8 inh HTS: lowers PAX8-driven luciferase in RMG-I cells; inhibition, % at 12.6 µM; AID 652154; actives 1.2% (n = 360,000); RMG-I TPO-luciferase reporter, SteadyGlo, 24 h;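 active = mean replicate inhibition at least 60% with every replicate also reaching 60%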;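 note: luciferase light reporting Pax8 driven TPO promoter activity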
LGR2 inh: Drosophila LGR2 receptor signaling inhibition | HEK293 LGR2, CRE-luciferase, bursicon-stimulated, 4 h | inhibition, % at 9.99 µM | actives 0.35% (n = 380,000) | AID 720647;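 active = drop in luminescence signal, shown as inhibition above about 50% in the replicate tests, limit read from the data, passing the limit was not always enough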;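 note: agonist challenge used bursicon conditioned medium at about half maximal strength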
TROY signal inh: blocks TROY-dependent signaling in reporter cells; Q293 LMP1-TROYcd NF-kB luciferase reporter, 4 h; inhibition, % at 10 µM; actives 0.98% (n = 360,000); AID 1347056;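 active = compounds whose plate-normalised and pattern-corrected inhibition of the luciferase reporter signal at the single screening dose is 50% or more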
TWEAK-Fn14 inh: TWEAK-Fn14 signaling inhibition; TWEAK-stimulated Fn14 reporter cells, luciferase luminescence, 8 h; actives 2% (n = 360,000); inhibition, % at 10 µM; in the data active = inhibition above about 50%
LMP1 NFkB inh: inhibitors of Epstein-Barr LMP1-induced NF-kappaB reporter. LMP1-induced NF-kappaB luciferase reporter cells, luminescence. inhibition, % at 12.5 µM. actives 0.69% (n = 350,000). AID 504558; in the data active = inhibition above about 41%
EWS-Fli block: EWS/Fli transcriptional activity inhibition. inhibition, % at 12.6 µM. A673 NR0B1-luciferase reporter, viability-normalised. actives 0.67% (n = 350,000);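 active = mean inhibition of at least 50% after viability correction, with every replicate also passing that limit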;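 note: firefly luciferase signal divided by Alamar Blue viability fluorescence both relative to DMSO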
Hits are given with their value; . = inactive; / = no result given; ! = not confirmed by another sample.

SMILES | PAX8 inh HTS | LGR2 inh | TROY signal inh | TWEAK-Fn14 inh | LMP1 NFkB inh | EWS-Fli block
CC(=O)N1CCN(C(=O)c2[nH]c(C(F)(F)F)nc2-c2ccccc2)CC1 | . | / | . | . | / | .
O=C(C1CCCN(c2ncnc3c2nc2n3CCCCC2)C1)N1CCN(c2cccc(Cl)c2)CC1 (configuration not stated) | . | . | . | . | . | /
O=C(N/N=C/c1cccnc1)c1cc(-c2ccc(Cl)cc2)nc2ccccc12 | . | . | . | . | . | .
Cc1noc(C)c1S(=O)(=O)Nc1ccc2c(c1)C(=O)N([C@H](C)CO)C[C@H](C)[C@H](CN(C)Cc1ccc(Cl)c(Cl)c1)OCCCC[C@@H](C)O2 | . | . | / | / | / | .
O=C(Nc1sc2c(c1C(=O)O)CCCC2)c1ccc(F)cc1 | . | . | . | . | . | .
COc1ccc(S(=O)(=O)N(C)C[C@H]2OCCCC[C@@H](C)Oc3ccc(NS(=O)(=O)c4ccccc4)cc3C(=O)N([C@H](C)CO)C[C@@H]2C)cc1 | . | . | / | / | / | .
CC(=O)CC1c2ccccc2C=C(c2ccsc2)N1c1ccc(-c2cccs2)cc1 (configuration not stated) | 75 | . | . | . | / | .
C[C@H](CO)N1C[C@H](C)[C@H](CN(C)S(=O)(=O)c2cccs2)OCCCC[C@H](C)Oc2ccc(NC(=O)Nc3ccc(C(F)(F)F)cc3)cc2C1=O | 74.8 | . | / | / | / | .
CN1c2ccc(Br)cc2[C@H]2[C@H](CCN2C(=O)Nc2ccccc2F)[C@H]1CO | . | . | / | / | / | .
Cc1ccccc1/C=N/NC(=O)CSc1nc2ccccc2o1 | . | . | . | 65.0 | . | /
CC(C)Cc1cc(C(=O)Nc2cccc(O)c2)no1 | . | . | . | 65 | . | .
Cc1ccccc1/C=N/NC(=O)Cn1nnc(N)n1 | 65.5 | . | . | . | . | .
Clc1ccc(Cn2ncc3c(N4CCN(c5ccccc5)CC4)ncnc32)cc1 | 102 | . | 81 | 102 | / | .
COc1ccc(/C=C2\SC(=S)N(CCC(=O)Nc3ccc(O)cc3)C2=O)cc1 | . | . | . | . | . | .
O=C(Nc1ccc2ccccc2c1)c1ccc(Cl)cc1 | . | . | . | . | . | .
COc1ccc(NC(=O)c2oc3ccc(S(=O)(=O)N4CCC5(CC4)OCCO5)cc3c2C)cc1 | / | . | . | 52.9 | . | /
COc1cccc(C2Nc3ccc4ccccc4c3C3=C2C(=O)CC(C)(C)C3)c1OCC(=O)O (configuration not stated) | . | . | . | . | 55 | .
Cc1ccc(C2CC(=O)c3cnc(N4CCN(c5ccccc5)CC4)nc3C2)cc1 (configuration not stated) | / | . | . | 58.4 | . | /
CCN(CC(=O)Nc1c(F)cccc1F)C(=O)c1cc(S(=O)(=O)N(C)C)ccc1N1CCCC1 | 90.1 | . | . | . | . | .
Cc1ccccc1N(CC(=O)NCc1ccc2c(c1)OCO2)C(=O)C1CSC(=O)C1 (configuration not stated) | . | . | . | 50 | . | .
CC(C)C(=O)NC(c1cccc([N+](=O)[O-])c1)c1ccc2cccnc2c1O (configuration not stated) | 78 | . | . | . | 52 | .
O=C(C[C@@H]1CC[C@H]2[C@@H](COC[C@@H](O)CN2Cc2nccs2)O1)NCc1ccccc1F | . | . | / | / | / | .
O=C(Nc1cc(F)ccc1F)N1CCCCN2[C@H](C1)[C@H](c1ccc(-c3cncnc3)cc1)[C@@H]2CO | . | . | / | / | / | /
C[C@@H]1CCCCO[C@H](CN(C)Cc2ccccc2)[C@@H](C)CN([C@@H](C)CO)C(=O)c2cc(NS(=O)(=O)c3ccc(Cl)cc3)ccc2O1 | 75 | . | / | / | / | .
COc1ccc2c3c(n(C)c2c1)[C@@H](CO)N(Cc1cccc(F)c1)CC31CN(C)C1 | / | . | / | / | / | .
SMILES | PAX8 inh HTS | LGR2 inh | TROY signal inh | TWEAK-Fn14 inh | LMP1 NFkB inh | EWS-Fli block
CCN(CC)CCOC(=O)c1ccc(NC(=O)CCCN2C(=O)S/C(=C/c3ccc(OC)cc3)C2=S)cc1 | / | / | . | 73 | . | /
C[C@H](CO)N1C[C@H](C)[C@@H](CN(C)S(=O)(=O)c2ccc(F)cc2)Oc2c(NC(=O)CCC(F)(F)F)cccc2C1=O | . | . | . | . | . | .
COc1ccc(COc2cc(-c3cccc(OC)c3)nc3ccc(NC(=O)c4ccccc4)cc23)cc1 | . | . | . | . | . | 58
Nc1nc(N)c2c(ccc3c2ccn3Cc2cccc([N+](=O)[O-])c2)n1 | 117.0 | . | . | 79.2 | / | .
CC(C)(C)c1cc[n+](/C(C(=S)Nc2ccccc2F)=C(/[O-])c2ccc3c(c2)OCCO3)cc1 | . | . | . | . | . | .
COc1cc(N=Nc2ccc(Br)cc2)cc(C=O)c1O | . | . | . | 86.7 | . | .
CC(C)c1onc(C(=O)N2CCN(c3ccccc3)CC2)c1[N+](=O)[O-] | . | . | . | . | . | .
